From PubChem BioAssay (NCATS)
Records with an inconclusive call do not appear. Activity calls are given as the source filed them. The call rests on the fitted dose curve; in most records, active means well fitted activation curve with a large enough effect in the main read-out, with a control signal flat (not every such curve was filed as active); inconclusive means small, poorly fitted or top-dose-only effect, or effect the other way, or a change in a side signal; inactive means flat fitted curve, though single readings scatter.

What follows are compounds tested against 3',5'-cyclic-AMP phosphodiesterase 4B (Homo sapiens) (UniProt Q07343) (assay: qHTS Assay for Inhibitors of PDE-IV (AID 607; further: % of control where 0% means no effect)). Conditions: HEK293 ACTOne CNG channel cells, membrane potential fluorescence; series mostly up to 22.9 µM; activation (PDE inhibition): at the top concentration.
Method in brief: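 Live HEK293 cells with a modified cyclic nucleotide-gated (CNG) channel report intracellular cAMP via membrane-potential dye fluorescence (ex 535/em 590 nm). Endogenous PDE-IV was targeted. Compounds were tested at up to 22.9 uM final; RO 20-1724 100 uM served as control.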

3',5'-cyclic-AMP phosphodiesterase 4B (Homo sapiens), sequence (Q07343 whole entry, looked up): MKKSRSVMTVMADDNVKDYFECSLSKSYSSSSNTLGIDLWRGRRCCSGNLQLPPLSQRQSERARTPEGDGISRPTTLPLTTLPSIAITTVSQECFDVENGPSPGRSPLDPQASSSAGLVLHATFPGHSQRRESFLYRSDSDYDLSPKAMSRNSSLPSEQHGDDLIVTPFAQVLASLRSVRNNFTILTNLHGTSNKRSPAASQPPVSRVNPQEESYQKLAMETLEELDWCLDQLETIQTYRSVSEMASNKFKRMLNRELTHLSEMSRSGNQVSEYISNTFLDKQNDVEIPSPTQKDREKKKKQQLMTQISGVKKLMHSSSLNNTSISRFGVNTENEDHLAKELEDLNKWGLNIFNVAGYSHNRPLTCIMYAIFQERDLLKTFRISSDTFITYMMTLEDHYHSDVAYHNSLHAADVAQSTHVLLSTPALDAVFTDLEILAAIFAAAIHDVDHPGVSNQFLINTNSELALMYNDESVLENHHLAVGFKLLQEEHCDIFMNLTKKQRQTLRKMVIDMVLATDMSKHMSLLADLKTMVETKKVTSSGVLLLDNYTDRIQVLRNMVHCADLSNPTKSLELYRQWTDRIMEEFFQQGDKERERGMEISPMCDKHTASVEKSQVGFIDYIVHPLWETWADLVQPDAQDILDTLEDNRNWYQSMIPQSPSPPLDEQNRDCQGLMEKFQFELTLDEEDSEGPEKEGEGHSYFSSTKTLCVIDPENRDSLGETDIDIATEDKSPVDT

Structure (SMILES)	activation (PDE inhibition)
CCCOc1cc(N)ccc1C(=O)OCCN(CC)CC	11.8% (inactive)
CN1C(=O)OC(C)(C)C1=O	-0.105% (inactive)
COc1cc(S(C)=O)ccc1-c1nc2ncccc2[nH]1 (stereo unspecified)	18.6% (inactive)
N[C@H](CC(=O)O)C(=O)O	-0.519% (inactive)
Cc1ncc(C[n+]2csc(CCO)c2C)c(N)n1	2.01% (inactive)
CC(=O)N=c1sc(S(N)(=O)=O)nn1C	11.8% (inactive)
O=C(O)CCC(=O)c1ccc(-c2ccccc2)cc1	8.14% (inactive)
CNC(=O)c1c(I)c(C(=O)NCC(=O)Nc2c(I)c(C(=O)O)c(I)c(C(=O)NCCO)c2I)c(I)c(N(C)C(C)=O)c1I	7.9% (inactive)
CC1(C)S[C@@H]2[C@H](NC(=O)C3(N)CCCCC3)C(=O)N2[C@H]1C(=O)O	0.0114% (inactive)
O=C(O)Cc1cc(I)c(Oc2ccc(O)c(I)c2)c(I)c1	13.4% (inactive)
O=P(O)(O)OP(=O)(O)O	-0.172% (inactive)
O=C1NCCN1c1ncc([N+](=O)[O-])s1	5.05% (inactive)
CC(=O)[C@H]1CC[C@H]2[C@@H]3C=CC4=CC(=O)CC[C@@]4(C)[C@H]3CC[C@]12C	12% (inactive)
Nc1ccc(N=Nc2ccccc2)c(N)n1	-17.9% (inactive)
Cc1cc(C)c(NC(=O)C[C@H](CC(=O)O)c2cccc3ccccc23)c(C(=O)N2CCC3(CCCC3)CC2)c1	-21.3% (inactive)
CCSc1ccc2c(c1)N(CCCN1CCN(C)CC1)c1ccccc1S2	1.23% (inactive)
